This note sets out measurements from PubChem BioAssay (EPA / NIEHS).

Several values for one entry are separate records, joined by “and”; a condition that tells them apart may be missing. Equal values may be shown once. A structure can be active in one record and inactive in another. Activity calls are given as the source filed them. The calls were made as follows: active = hit-call score of the fitted dose curve at least 0.9, where 1 is the maximum; inactive = score below 0.9.

Read-out in this experiment: ABC Transporter (ABCB11), ABCB11 (gene 8647)
Nature of the experiment: LTEA_HepaRG_ABCB11: Life Technologies and Expression Analysis (LTEA) Assay for ABC Transporter (ABCB11) using HepaRG (AID 2283463). As to conditions: mRNA level, 48 h; actives raise or lower the signal. The procedure, abridged:
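Differentiated human HepaRG cells were exposed for 48 h in serum-free induction medium to eight half-log concentrations up to 100 uM in 0.5% DMSO. ABCB11 mRNA was quantified by qRT-PCR, normalized to ACTB, GAPDH and POLR2A, and fitted bidirectionally versus DMSO.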
`CNC(=O)/C=C(\C)OP(=O)(OC)OC`: the outcome was inactive.

Consider `N#Cc1c(Cl)c(Cl)c(Cl)c(C#N)c1Cl`, for which the concentration at half-maximal activity (AC50) was 47.1 µM (active).

As for `CC1(C)C(C=C(Cl)Cl)C1C(=O)OC(C#N)c1ccc(F)c(Oc2ccccc2)c1` (stereo not given), the result was inactive.

Consider `O=C(NC(=O)c1c(F)cccc1F)Nc1ccc(OC(F)(F)C(F)OC(F)(F)F)c(Cl)c1` (stereo not given), for which the compound was called inactive.

Turning to `O=C(Nc1ccccc1)Nc1cnns1`, the AC50 is 63.6 µM (active).

As to `O=S(=O)(O)C(F)(F)C(F)(F)C(F)(F)C(F)(F)C(F)(F)C(F)(F)C(F)(F)C(F)(F)F`, the half-maximal activity concentration (AC50) was 90.7 µM (active) and 85.1 µM (active) and 86.6 µM (active); the outcome was inactive.

Turning to `CCc1ccc(C(=O)NN(C(=O)c2cc(C)cc(C)c2)C(C)(C)C)cc1`, the result was inactive.

With `COP(=O)(OC)OC=C(Cl)Cl`, the result was inactive.

Regarding `CC[C@H](C)[C@H]1O[C@]2(C=C[C@@H]1C)C[C@@H]1C[C@@H](C/C=C(\C)[C@@H](O[C@H]3C[C@H](OC)[C@@H](O[C@H]4C[C@H](OC)[C@@H](O)[C@H](C)O4)[C@H](C)O3)[C@@H](C)/C=C/C=C3\CO[C@@H]4[C@H](O)C(C)=C[C@@H](C(=O)O1)[C@]34O)O2` (tested in a mixture with another compound), the concentration at half-maximal activity (AC50) is 15.8 µM (active).

As for `Clc1ccccc1-c1nnc(-c2ccccc2Cl)nn1`, the compound was classed as inactive.

In the case of `CNC(=O)Oc1ccccc1OC(C)C`, the call was inactive.

`O=C1c2ccccc2C(=O)N1SC(Cl)(Cl)Cl`: the call was inactive.

As for `CCOC1Oc2ccc(OS(C)(=O)=O)cc2C1(C)C` (stereo not given), the AC50 is 73 µM (active).

With `O=C(O)CCCOc1ccc(Cl)cc1Cl`, the compound was called inactive.

What is called AC50 is the concentration giving half of the maximal activity seen.
